Sampled rows, rich in hits. Any-hit rate of the full collection: about 9.2%.
ELG1 DNA repair – ELG1-dependent DNA repair inhibition. HEK293T ELG1-luciferase reporter, luminescence, 16 h; DNA damage induced by 5-fluorouridine. AID 504467. Potency, µM (titrated, usually from 46.1 µM), inactives show at the highest dose activity change, negative = inhibition, actives largely listed as inhibitors. 330,000 compounds, 2.3% hits; further: on the % scale 0 is the no-effect control and ±100 the full control effect; nearly all actives have a fitted effect of over 55% in size
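Luminescence from the luciferase reporter, measured 30 min after ONE-Glo reagent at room temperature, was the read-out. Beforehand, 2,000 cells per well were exposed for 16 hr at 37 °C to 5-fluorouridine together with compound or vehicle.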
ELG1 genotox – genotoxicity induction in ELG1-luciferase HEK293T cells | HEK293T ELG1-luciferase reporter, luminescence, 16 h | Potency, µM (doses to about 46 µM), for the others: at the top dose activity change, positive = activation, actives largely listed as activators | 330,000 compounds, 1.3% hits; further: % of control where 0% means no effect; nearly all actives have a fitted effect of over 60% in size
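HEK293T cells expressing luciferase-tagged ELG1 were treated with compound or DMSO for 16 hr at 37°C. Luciferase activity was then read after 30 min with ONE-Glo at room temperature; rising signal flags genetic stress.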
FLuc modulator – inhibits or activates purified firefly luciferase, miR-21 counter-screen. P08659. purified FLuc, Km substrates, luminescence inhibition. Potency, µM (highest dose often 57.5 µM), for inactives: at the highest dose activity change, negative = inhibition, most hits filed as inhibitors. 360,000 compounds, 6.9% hits. AID 588342;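 further: plate controls were vehicle for no effect and reference inhibitor for full effect; nearly all actives have a fitted effect of over 55% in size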
Target sequence (P08659 whole entry, looked up): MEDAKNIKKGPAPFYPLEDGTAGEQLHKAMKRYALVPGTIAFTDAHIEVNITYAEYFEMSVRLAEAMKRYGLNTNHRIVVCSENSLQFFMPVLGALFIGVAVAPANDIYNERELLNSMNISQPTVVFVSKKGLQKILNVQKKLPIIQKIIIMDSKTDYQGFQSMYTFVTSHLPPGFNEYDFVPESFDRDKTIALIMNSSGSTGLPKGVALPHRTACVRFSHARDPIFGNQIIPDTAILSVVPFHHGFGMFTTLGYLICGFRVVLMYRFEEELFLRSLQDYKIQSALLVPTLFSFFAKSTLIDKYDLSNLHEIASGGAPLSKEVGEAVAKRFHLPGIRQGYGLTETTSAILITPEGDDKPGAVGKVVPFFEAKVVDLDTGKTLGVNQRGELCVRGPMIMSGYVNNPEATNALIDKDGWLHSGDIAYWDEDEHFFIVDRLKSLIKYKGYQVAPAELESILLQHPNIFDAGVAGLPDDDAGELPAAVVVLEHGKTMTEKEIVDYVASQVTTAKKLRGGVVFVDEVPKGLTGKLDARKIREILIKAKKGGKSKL
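Purified P. pyralis luciferase (10nM final) with 10uM D-luciferin and 10uM ATP (Km levels) in 50mM Tris acetate pH 7.5, 10mM Mg acetate, 0.01% Tween-20, 0.05% BSA; qHTS 6-point titration, ~60 µM downward; luminescence read.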
SMN2 splice up – SMN2 splice variant enhancement; HEK293 SMN2-luciferase splicing reporter, luminescence, 30-36 h; Potency, µM (doses to about 46.1 µM), without a hit: at the top dose activity change, positive = activation, most hits filed as activators; 210,000 compounds, 2.8% hits; AID 1458; further: % of control where 0% means no effect; nearly all actives have a fitted effect of over 55% in size
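HEK293 cells carry an SMN2 […]–luciferase reporter in which exon 7 inclusion puts luciferase in frame. Cells were plated 10-12 h before compound addition, then incubated 30-36 h at 37C. ONE-Glo luminescence was read; sodium butyrate at 4.5 mM final served as control.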
Rab9 prom act – activators of Rab9 promoter; 320,000 compounds, 2.8% hits; Potency, µM (doses to about 9.22 µM), for the others: top-dose activation, negative = inhibition, usual class: activators; Huh7 Rab9 promoter-luciferase reporter, luminescence, 24 h; further: % of control where 0% means no effect; nearly all actives have a fitted effect of over 60% in size
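Luminescence from Amplite-detected luciferase (10 minutes, ambient) reports Rab9 promoter activation. Before that, stable Rab9-luciferase Huh7 cells (1500/well, reduced-serum OP-MEM I plus 10% FBS) were exposed to compound for 24 hours at 37C.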
NPC1 prom act – activates the NPC1 promoter. 320,000 compounds, 2.4% hits. AID 485313. Potency, µM (top dose mostly 9.22 µM), without a hit: at the top dose activation, actives largely listed as activators. Huh7 NPC1 promoter luciferase reporter, 24 h; further: % of control where 0% means no effect; nearly all actives have a fitted effect of over 60% in size
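Compounds in DMSO were transferred onto Huh7 NPC1-luciferase reporter cells pre-incubated 2 h; after 24 h at 37 °C, Amplite reagent was dispensed and luminescence recorded 10 min later.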
Active calls of the source: *; ? = inconclusive; nt = not tested or not shown; [ ] = another dose, or the depositor's remark. The call rests on the fitted dose curve; in most records, active means well fitted curve in the direction sought with a large enough effect; inconclusive means small, poorly fitted or top-dose-only effect, or another doubt; inactive means no such curve, though single readings can be large; an effect the other way counts as inactive or inconclusive. Potency means the concentration at half of the fitted maximal effect.

SMILES	ELG1 DNA repair	ELG1 genotox	FLuc modulator	SMN2 splice up	Rab9 prom act	NPC1 prom act
COc1cccc(/C=C2\SC(=S)N(CCC(=O)NNC(=O)c3ccccc3OC)C2=O)c1	-14.5%	-3.5%	-17.6%	nt	-1.0%	5.4%
C/C(=N\NC(=O)c1cc(Cl)ccc1O)c1ccc(Br)s1	?	9.7%	6.75µM*	3.98µM*	3.55µM*	3.98µM*
O=C(CCc1nc2ccccc2s1)OCc1ccccc1F	13.9%	3.8%	-18.2%	nt	-2.0%	-0.2%
CCOC(=O)c1[nH]c(C)c(CCC(=O)Nc2c(C)cc(C)cc2C)c1C	nt	nt	-10.9%	nt	nt	nt
Fc1ccc(/C=N/NC(=S)Nc2cccnc2)cc1	5.3%	23.1µM*	?	1.4%	26.6%	16.1%
O=C(Cc1ccsc1)NCc1ccccc1F	-3.4%	-4.4%	-1.2%	nt	8.0%	-0.4%
OCCNc1nc(Nc2ccccc2)nc2ccccc12	-21.7%	-4.8%	?	-34.4%	-3.0%	-8.0%
COc1ccc(C(=O)c2ccc(OC)c(OC)c2)cc1OC	18.3%	-0.1%	3.1%	-13.1%	-6.8%	-1.9%
c1ccc(-c2nc(NCC3CCCO3)c3ccccc3n2)nc1 (stereo not given)	18.4µM*	-13.5%	1.7%	-56.2%	-3.2%	-4.8%
Cc1ccc(/C=C/C(=O)N2CCC(Cc3ccccc3)CC2)cc1	1.0%	-0.9%	21.3µM*	-7.8%[1.84 µM]	-4.5%	0.4%
CC(=O)c1ccc(OCCCC(=O)Nc2cc(S(=O)(=O)N3CCCCC3)ccc2C)cc1	-16.6%	-2.8%	1.7%	nt	-6.9%	-1.0%
O=C(N/N=C/c1ccc(-c2ccccc2C(=O)O)o1)c1cccs1	?	3.5%	13.5µM*	6.3%	3.2%	15.0%
CCc1ccc(OCC(=O)NNC(=S)NC(=O)C2CC2)c(Br)c1	-3.0%	?	9.53µM*	nt	-1.6%	-1.0%
S=C(Nc1ccc(Cl)cc1Cl)N1CCCCC1	?	11.0%	?	29.7%	4.6%	17.8%
O=C(NCCCN1CCN(c2ccccc2)CC1)c1ccc2nc(CCc3ccccc3)oc2c1	nt	nt	0.0%	nt	nt	nt
COc1ccc(-c2[nH]ncc2CN2CCN(Cc3cccs3)CC2)cc1F	20.6µM*	-11.2%	-2.2%	-18.4%	-0.2%	?
COc1cc2c(cc1NC(=O)/C=C/c1cc(OC)c(OC)c(OC)c1)oc1ccccc12	5.8µM*	-6.5%	5.1%	-16.1%	-1.7%	-3.0%
Cc1cc(C)c(NC(=O)C2C3/C=C\CCCCC32)c(C)c1 (stereo not given)	18.5%	5.2%	0.9%	14.9%	?	20.2%
Oc1cccc(Nc2nc(NCC3CCCO3)c3ccccc3n2)c1 (stereo not given)	20.6µM*	-24.3%	?	0.6%	-5.9%	1.7%
CCCCSc1nnc(-c2c[nH]c3ccccc23)n1C	?	?	15.1µM*	-8.9%	?	?
CC(=O)O/N=C/c1c(N2CCOCC2)n(C)c2ccccc12	?	-9.7%	14.0%	-61.8%	-4.9%	-9.0%
CC1(C)Cc2c(c(N3CCOCC3)nc3sc(-c4ccc(C(=O)O)o4)c(N)c23)CO1	2.59µM*	-6.0%	-1.5%	8.1%	-7.4%	1.2%
COc1ccccc1Nc1nc(NCc2ccco2)c2ccccc2n1	20.6µM*	-10.3%	19µM*	nt	-14.4%	2.2%
CCOC(=O)c1cc2ccc3ccccc3c2oc1=O	0.2%	3.7%	-14.8%	nt	0.1%	-9.8%
O=C1NCCC/C1=N/Nc1cc(F)ccc1F	?	?	19µM*	nt	?	?
SMILES	ELG1 DNA repair	ELG1 genotox	FLuc modulator	SMN2 splice up	Rab9 prom act	NPC1 prom act
Cc1cc(=O)[nH]c(N/N=C/c2cn(CCC#N)nc2-c2ccccc2)n1	-5.5%	3.7%	19µM*	18.4%	-1.0%	-1.0%
Clc1cccc(Cl)c1Cn1ccc(C2CC2)n1	?	?	12µM*	?	3.16µM*	?
O=[N+]([O-])c1cc(F)c2cccnc2c1O	20.6µM*	-11.2%	-2.3%	nt	1.9%	-0.9%
Cc1cc2nc(/C=C/c3cccnc3)[nH]c2cc1C	?	2.31µM*	2.39µM*	nt	?	?
CCOc1ccc2nc(SCC(=O)Nc3ccc4c(c3)OCCO4)[nH]c2c1	-4.5%	3.3%	16.9µM*	13.6%	-4.8%	0.9%
O=C(c1cnc(N2CCN(c3ccccn3)CC2)c2ccccc12)N1CCN(c2cccc(Cl)c2)CC1	4.61µM*	-19.7%	-8.4%	-81.4%	-25.8%	-27.0%
CCOC(=O)c1cc(S(=O)(=O)N2CCN(c3ccc(OC)cc3)CC2)[nH]n1	nt	nt	-12.2%	nt	nt	nt
O=C(NC(C(=O)N/N=C/c1ccccc1)c1n[nH]c(=O)c2ccccc12)c1ccccc1 (stereo not given)	0.0%	4.0%	19µM*	nt	?	-0.4%
CCOc1nc(N2CCOCC2)nc(N2CCOCC2)n1	0.9%	14.7%	-1.8%	-13.5%	-2.9%	-7.2%
C=CCSc1nsc(NC(=O)Nc2ccc(F)cc2)n1	?	-3.1%	23.9µM*	nt	-27.4%	-15.1%
Cn1cc(-c2nnc(-c3ccccc3)o2)c2ccccc21	?	?	0.675µM*	2.51µM*	2.24µM*	2.51µM*
Cc1ccc(CNC(=O)CCCn2c(=O)c3ccccc3n(CC(=O)C(C)(C)C)c2=O)cc1	nt	nt	-13.0%	-5.5%	nt	nt
O=C(O)CCn1nc(-c2ccc(F)cc2)cc(Cc2ccccc2)c1=O	-5.2%	-0.2%	1.1%	nt	-0.4%	-1.8%
COC(=O)c1ccc(Oc2nc3c(c(=O)n(C)c(=O)n3C)n2CCC(C)C)cc1	12.5%	2.2%	3.7%	-32.0%	-5.6%	-1.5%
N#Cc1ccccc1S(=O)(=O)N1CCN(C(=O)c2cc3c(s2)CCC3)CC1	?	0.7%	-10.3%	nt	-0.4%	0.2%
COc1ccc(C(=O)Nc2cccc(C(=O)NCc3ccco3)c2)cc1	-4.2%	1.6%	12µM*	nt	17.0%	18.5%
CCOc1cc(/C=N/NC(=O)c2ccc(NC(=O)C3CC3)cc2)ccc1O	-13.0%	-4.8%	?	nt	18.4%	-0.4%
O=C(Nc1ccc(Br)cc1)C1OCCc2ccccc21 (stereo not given)	27.7%	1.7%	16.9µM*	nt	?	23.9%
CCOc1ccc(NC(=O)Nc2cccnc2)cc1	?	?	7.57µM*	nt	3.55µM*	?
Cc1ccc(NC(=O)C2C3/C=C\CCCCC32)cc1 (stereo not given)	?	15.4%	?	?	3.55µM*	?
O=C(CCNC(=O)c1ccco1)Nc1ccc(Cl)c(C(F)(F)F)c1	-1.6%	-2.4%	-1.3%	nt	4.3%	1.5%
COc1ccccc1Nc1nc(Cl)nc(NC(C)(C)C)n1	9.4%	-5.5%	?	-7.3%	9.4%	-0.1%
COc1ccc(C(CNC(=O)C(C)Oc2ccc(Br)cc2)N2CCCC2)cc1 (stereo not given)	9.1%	1.0%	-16.8%	nt	1.7%	-3.5%
